Most compounds without a hit are left out; they make up all but 3% or so of the library.
KAT2A inh – inhibitors of human GCN5L2 histone acetyltransferase; Potency, µM (highest dose often 58.9 µM), for the others: top-dose activity change, negative = inhibition, actives largely listed as inhibitors; Q92830; GCN5L2 HAT assay, ThioGlo1 CoA-SH fluorescence; AID 504327; 0.21% of 390,000 active; note: % is set by controls: 0 for no effect and ±100 for the full control effect
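Titration-based screen in which CoA formation is detected via maleimide probe ThioGlo1 (50uM) turning fluorescent on thiol reaction; substrates H3(1-25) 75uM and acetyl-CoA 70uM, GCN5L2 20nM, 20 min incubation at room temperature.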
PLK1 PBD block – PLK1 (human) polo-box domain binding inhibition | P53350 | Plk1 PBD binding of FITC phosphopeptide, fluorescence polarization | Potency, µM, for the others: max response, negative = inhibition, most hits filed as inhibitors | 2.8% of 360,000 active; note: series mostly up to about 57 µM; % is set by controls: 0 for no effect and ±100 for the full control effect; nearly all actives have a fitted effect of over 65% in size
Target sequence (P53350 whole entry, looked up, the tested form may be a part): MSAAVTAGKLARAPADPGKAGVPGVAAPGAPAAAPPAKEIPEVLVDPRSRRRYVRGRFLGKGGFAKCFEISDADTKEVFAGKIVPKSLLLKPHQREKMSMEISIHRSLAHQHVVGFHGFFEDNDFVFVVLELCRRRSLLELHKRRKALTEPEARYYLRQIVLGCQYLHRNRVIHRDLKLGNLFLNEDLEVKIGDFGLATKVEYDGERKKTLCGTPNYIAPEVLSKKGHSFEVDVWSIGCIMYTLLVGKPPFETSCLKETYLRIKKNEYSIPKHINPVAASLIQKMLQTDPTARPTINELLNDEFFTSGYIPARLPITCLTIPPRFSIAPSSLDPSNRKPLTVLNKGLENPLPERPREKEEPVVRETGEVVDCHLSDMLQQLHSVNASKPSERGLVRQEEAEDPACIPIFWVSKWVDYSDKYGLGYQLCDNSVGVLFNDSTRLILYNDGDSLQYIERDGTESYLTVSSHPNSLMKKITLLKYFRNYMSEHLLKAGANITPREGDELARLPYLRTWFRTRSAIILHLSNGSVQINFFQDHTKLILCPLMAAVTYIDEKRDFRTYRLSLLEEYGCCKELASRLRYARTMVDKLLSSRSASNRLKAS
USP1 inh – USP1/UAF1 (human) deubiquitinase inhibition. recombinant USP1/UAF1, Ub-Rhodamine cleavage fluorescence. O94782. Potency, µM (series often up to 57.1 µM), without a hit: at the highest dose activity change, negative = inhibition, hits mostly inhibitors. AID 743255. 0.23% of 390,000 active; note: % is set by controls: 0 for no effect and ±100 for the full control effect; nearly all actives have a fitted effect of over 60% in size
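In this screen, compounds sit with the deubiquitinase complex (1nM) for 15 min at room temperature before Ub-Rho is added at 150nM final. Fluorescence rise is then followed for 6 reads every 60 seconds.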
TSG101-PTAP inh – blocks PTAP/TSG101 interaction to inhibit HIV-1 budding | Q99816 | Fluorescence polarization, FITC-PTAP peptide / Tsg101 binding | Potency, µM (top dose mostly 115 µM), inactives show at the highest dose activity change, negative = inhibition, actives largely listed as inhibitors | 340,000 tested, under 10 active | AID 493005; active = well fitted inhibition curve with a large enough effect in the main read-out, with a control signal flat, not every such curve was filed as active; inconclusive = small, poorly fitted or top-dose-only effect, or effect the other way, or a change in a side signal; inactive = no such curve, though single readings can be large or run the other way; note: % of control where 0% means no effect
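Fluorescence anisotropy tracks displacement of a FITC-tagged PTAP peptide (50 nM) from the Tsg101 binding domain (10 uM), following a 20 min room-temperature incubation at pH 7.5.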
VDR inh – blocks the human vitamin D receptor | Potency, µM, inactives show max response, negative = inhibition, actives largely listed as inhibitors | P11473 | VDR-SRC2-3 peptide fluorescence polarization, 2 h | 0.93% of 400,000 active; note: % is set by controls: 0 for no effect and ±100 for the full control effect
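The screen uses fluorescence polarization to detect compounds that interfere with recruitment of the SRC2-3 coactivator peptide to VDR; plates are read after 2 h at room temperature.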
An asterisk follows results filed as active; u = inconclusive; x = no result shown; ! = repeats disagree; [ ] = another dose, or the depositor's remark. Unless noted, calls come from the whole dose curve; as a rule, active = well fitted curve in the direction sought with a large enough effect; inconclusive = small, poorly fitted or top-dose-only effect, or another doubt; inactive = no such curve, though single readings can be large; an effect the other way counts as inactive or inconclusive. Potency is the fitted concentration of half-maximal effect.

SMILES	KAT2A inh	PLK1 PBD block	USP1 inh	TSG101-PTAP inh	VDR inh
CC(NCC(=O)Nc1cc(S(=O)(=O)N2CCOCC2)ccc1N1CCOCC1)c1ccco1 (stereo unspecified)	-1%	3%	-21%	-3%	6%
Cc1cc(Oc2nc3ccccn3c(=O)c2/C=C(\C#N)C(=O)NC2CCS(=O)(=O)C2)ccc1Cl (stereo unspecified)	-8%	-12%	-8%	-5%	32µM*
O=C(CCCC(=O)c1ccc(O)cc1)c1ccc(O)cc1	-4%	6%	-2%	2%	-13%
Cc1ccc2c(CN(C)Cc3ccc(OC(F)F)cc3)cc(=O)oc2c1C	-3%	-8%	-9%	1%	-26%
COc1ccc(OC)c(S(=O)(=O)Nc2ccc(-c3ccc4nncn4n3)cc2)c1	-4%	27µM*	-13%	-2%	-17%
COc1cc2c3nnc(-c4ccc(F)cc4)c-3cn(Cc3ccc(C)cc3)c2cc1OC	-4%	10%	32µM*	u	27%
COc1ccccc1N1CCN(CC(=O)Nc2ccccc2C(=O)NC(C)c2ccccc2)CC1 (stereo unspecified)	-3%	-12%	-4%	0%	-16%
COc1ccc(CCNC(=O)C2CCN(S(=O)(=O)c3cccc4cccnc34)CC2)cc1OC	-11%	27µM*	-9%	-3%	-9%
CC(=O)Nc1ccc(OC(=O)c2ccc(Cl)cc2)cc1	-2%	6%	-5%	-4%	-14%
COc1ccc(OC)c(C(=O)NC(CC(N)=O)c2ccc(N3CCN(c4ccc(F)cc4)CC3)c([N+](=O)[O-])c2)c1 (stereo unspecified)	-6%	30µM*	17%	-2%	u
COc1ccc(C2=NOC(CNC(=S)N3CCOCC3)C2)cc1 (stereo unspecified)	-13%	4%	-3%	-3%	-3%
COc1ccccc1S(=O)(=O)N(C)C[C@H]1Oc2ncc(Br)cc2C(=O)N([C@H](C)CO)C[C@H]1C	x	-6%	u	x	x
Cc1nc2c(C(=O)NCc3ccccc3)c[nH]n2c(=O)c1Cl	-13%	u	-9%	-10%	9%
Nc1nc(N2CCN(C/C=C/c3ccccc3)CC2)nc2ccccc12	u	27µM*	-19%	1%	1%
COc1ccccc1-c1noc(-c2cc(OC)c(OC)c(OC)c2)n1	-1%	8.4µM*	-20%	-7%	u
COc1ccccc1C(=O)NC1=NC(c2ccc(Br)cc2)CC(=O)N1 (stereo unspecified)	-6%	x	-3%	x	0%
O=C(NCc1cc(C(F)(F)F)ccc1Cl)c1cccc2c1C(=O)c1ccc(N3CCC(N4CCCCC4)CC3)cc1S2(=O)=O	x	14%	-25%	x	x
Cc1c(C(=O)NCCc2ccc(Cl)cc2)sc2nc3n(c(=O)c12)CCC3	-5%	-9%	-8%	-14%	15%
Cc1sc2ncn(CC(=O)Nc3ccc(C(F)(F)F)cc3)c(=O)c2c1S(=O)(=O)N1CCN(C)CC1	-1%	x	-7%	x	7%
COC(=O)c1sccc1NC(=O)CN(C)NS(=O)(=O)c1ccc(Cl)cc1	-6%	-22%	-16%	-2%	-4%
COc1ccc(CCNCC(=O)Nc2ccccc2C(F)(F)F)cc1	1%	27µM*	-11%	-1%	-26%
COc1ccccc1-c1nnc(SCC(=O)Nc2oc(C)c3c(C)n[nH]c(=O)c23)n1C	-5%	-13%	-19%	1%	-3%
COc1cc(N)c(C(=O)c2nccc3cc(OC)c(OC)cc23)cc1OC	-3%	-17%	-9%	3%	-13%
Cc1ccc(CNC(=O)c2cnc3c(-c4ccccc4)c(C)nn3c2C)o1	27%	x	-11%	x	4%
COc1ccc(/C(N)=N/OC(=O)c2ccco2)cc1	-6%	-2%	u	-1%	10%
SMILES	KAT2A inh	PLK1 PBD block	USP1 inh	TSG101-PTAP inh	VDR inh
O=C(CC1CCCCC1)NCCOc1ccccc1	0%	27µM*	-13%	-4%	u
O=C(COC(=O)Cc1ccccc1F)Nc1ccc(Cl)cn1	-7%	17µM*	-3%	0%	u
C#CCSc1nncn1C(=O)/C=C/c1ccccc1	-29%	24µM*	-7%	-2%	u
CNC(=O)Cn1nc(-c2ccc(C)cc2)c2ccccc2c1=O	-2%	12µM*	-8%	-4%	u
COc1ccc2oc(-c3cccc(NC(=O)c4sc5c([N+](=O)[O-])cccc5c4Cl)c3)nc2c1	-9%	x	-10%	x	0%
COc1ccc(/C=C/C(=O)c2ccc(C(=O)/C=C/c3ccc(OC)c(OC)c3)cc2)cc1OC	-8%	17%	-9%	6%	-18%
COc1ccc(OC)c(/C=C2\SC(=S)N(NS(=O)(=O)c3ccc(C)cc3)C2=O)c1	u	27µM*	u	-2%	u
Cc1cc(N2CC(C)OC(C)C2)nc2ccccc12 (stereo unspecified)	-9%	27µM*	1%	-4%	u
Cn1c(SCC(=O)c2ccccc2)nnc1-c1cccnc1	-8%	-3%	-27%	-2%	5%
COc1cc(/C=C2\SC(=O)NC2=O)ccc1Oc1ccc([N+](=O)[O-])cc1[N+](=O)[O-]	-26%	21µM*	-16%	-5%	u
COc1cc(/C=N/NC(=O)Cc2ccc(Br)cc2)cc(OC)c1O	12%	-10%	-14%	-1%	7%
COC(=O)c1cscc1S(=O)(=O)Cc1ccccc1	-3%	-29%	4%	-3%	-17%
Nc1[nH]n(-c2ccccc2)c(=O)c1N=Nc1ccc2ncsc2c1	-3%	27µM*	-19%	-3%	u
Cc1ccc(C(c2nnnn2C2CCCCC2)N2CCN3CCCC3C2)cc1 (stereo unspecified)	0.89µM*	-9%	4%	-2%	-8%
O=c1oc(-c2cccs2)nc2sc3c(c12)CCCC3	-9%[0.501 µM]	-7%	5%	-9%	3%
Cc1ccccc1-c1nnc(SCC(=O)NC2CCCCC2)o1	-4%	-3%	-22%	1%	7%
Cc1ccccc1-c1nnc(SCC(=O)Nc2ccc(Cl)cc2)n1N	-2%	-7%	-10%	-3%	8%
C[C@@H](/C=C/c1ccc2ccccc2c1)C1COC(=O)C[C@H]1O (stereo partly specified)	x	x	x	x	-13%
COc1ccc(C2=CC(=O)C=CC2=O)cc1	13µM*	x	x	x	x
Cn1sc(NC(=O)c2cccc(Cl)c2)nc1=O	-4%	0%	-22%	-12%	16%
